Reference: the supplement of paper PMC7366291
Structures can show the parent of a compound that is named as a salt. ± gives the standard deviation or the standard deviation of the averaged measurements.

Tests used:
Details in all cases: 25 µM; exposure: 24-48 hpf
[1] = system: Danio rerio Tg(wt1b:EGFP) embryo, pronephros; experiment: glomerular separation, fold change vs DMSO control; higher = glomeruli further apart (abnormal)
Procedure, shortened: (§1)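 In HEPES-buffered E3 with 0.003% PTU and 0.5% DMSO, dechorionated Tg(wt1b:EGFP) zebrafish embryos were exposed to 25 μM compound from 24 to 48 hpf at 28.5°C. Pronephroi were then imaged dorsally at 470 nm in 10 z-slices, in 96-well plates filled with agarose. On maximum projections, a Fiji macro turned 16 manually placed reference points into distances and angles, and values more than 2 SD from the feature mean were excluded. Features are fold changes relative to the mean of DMSO-treated embryos from the same day.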

[2] = system: Danio rerio Tg(wt1b:EGFP) embryo, pronephros; experiment: glomerular width (mean of left and right), fold change vs DMSO control; higher = wider glomerulus
Procedure, shortened: as §1

[3] = system: Danio rerio Tg(wt1b:EGFP) embryo, pronephros; experiment: fraction of imaged embryos annotated as normal kidney; higher = less nephrotoxic; extreme values may be limits of the assay
Procedure, shortened: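 Embryos of the Tg(wt1b:EGFP) zebrafish line were dechorionated and held in 12-well plates with 25 μM compound in 0.5% DMSO and 5 mM HEPES-buffered E3 containing 0.003% PTU, from 24 to 48 hpf at 28.5°C. Larvae were then anaesthetised with tricaine, set dorsal side up in agarose-filled 96-well plates, and their pronephroi imaged by widefield fluorescence at 470 nm over 10 z-slices. Each value is the fraction of embryos per treatment placed in the normal-kidney category after manual annotation of maximum projections.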

[4] = system: Danio rerio Tg(wt1b:EGFP) embryo, pronephros; experiment: pronephric angle neck segment to proximal convoluted tubule (mean of left and right), fold change vs DMSO control; higher = larger pronephric angle
Procedure, shortened: as §1

| Compound | glomerular separation [1] | glomerular width [2] | fraction of imaged embryos annotated as normal kidney [3] | pronephric angle neck segment [4] |
| --- | --- | --- | --- | --- |
| CC(C)(C)NCC(O)COc1cccc2c1CC(O)C(O)C2 (configuration not stated) [Nadolol] | 0.664 ± 0.2 | 1.03 ± 0.12 | 0.833 | 0.908 ± 0.02 |
| CC(C)[C@H](N)C(=O)OCCOCn1cnc2c(=O)nc(N)[nH]c21 [Valacyclovir hydrochloride] | 0.851 ± 0.28 | 1 ± 0.066 | 0.917 | 0.955 ± 0.044 |
| N[C@@H](C(=O)N[C@@H]1C(=O)N2C(C(=O)O)=C(Cl)CS[C@H]12)c1ccccc1 [Cefaclor hydrate] | 1 ± 0.21 | 0.95 ± 0.093 | 0.833 | 1.01 ± 0.028 |
| NCCc1cc[nH]n1 [Betazole hydrochloride] | 1.28 ± 0.54 | 0.9705 ± 0.0028 | 0.917 | 1.05 ± 0.012 |
| NC[C@H]1CC[C@H](C(=O)O)CC1 [Tranexamic acid] | 0.901 ± 0.18 | 0.9771 ± 0.0082 | 1 | 1.05 ± 0.022 |
| Nc1ccc(S(=O)(=O)Nc2ccccn2)cc1 [Sulfapyridine] | 0.906 ± 0.35 | 1.07 ± 0.03 | 0.75 | 1 ± 0.083 |
| Nc1nc(N)nc(-c2cc(Cl)ccc2Cl)n1 [Irsogladine maleate] | 1.11 ± 0.39 | 0.976 ± 0.016 | 0.909 | 1.07 ± 0.029 |
| OC(c1cc(C(F)(F)F)nc2c(C(F)(F)F)cccc12)C1CCCCN1 (configuration not stated) [Mefloquine hydrochloride] | 1.17 ± 0.51 | 1.01 ± 0.019 | 0.667 | 1.017 ± 0.0068 |
| CC(=O)Oc1ccc(C(c2ccc(OC(C)=O)cc2)c2ccccn2)cc1 [Bisacodyl] | 0.927 ± 0.28 | 0.957 ± 0.038 | 0.917 | 1.01 ± 0.016 |
| Nc1ccc(S(N)(=O)=O)cc1 [Sulfanilamide] | 0.646 ± 0.14 | 1 ± 0.063 | 0.833 | 0.996 ± 0.0089 |
| CCCOc1ccc(C(=O)OCCN(CC)CC)cc1N [Proparacaine hydrochloride] | 0.768 ± 0.39 | 0.93 ± 0.052 | 0.833 | 0.998 ± 0.041 |
| CN(C)CCOC(=O)C(c1ccccc1)C1(O)CCCC1 (configuration not stated) [Cyclopentolate hydrochloride] | 0.745 ± 0.24 | 0.9284 ± 0.0066 | 0.75 | 1.02 ± 0.035 |
| Cn1c(=O)c2c(ncn2CCO)n(C)c1=O [Etofylline] | 0.926 ± 0.37 | 0.951 ± 0.023 | 0.917 | 0.9776 ± 0.00038 |
| CC(C(=O)O)c1ccc(C(=O)c2cccs2)cc1 (configuration not stated) [Suprofen] | 1.78 ± 0.63 | 1.02 ± 0.14 | 0.75 | 1.03 ± 0.081 |
| C=C1/C(=C\C=C2/CCC[C@]3(C)[C@@H]([C@H](C)/C=C/[C@@H](O)C4CC4)CC[C@@H]23)C[C@@H](O)C[C@@H]1O [Calcipotriene] | 1.01 ± 0.34 | 1.06 ± 0.012 | 0.75 | 0.89787 ± 0.00058 |
| CS(=O)(=O)OCCCCOS(C)(=O)=O [Busulfan] | 0.771 ± 0.21 | 0.97453 ± 0.00036 | 0.75 | 0.943 ± 0.034 |
| CCn1cc(C(=O)O)c(=O)c2cc(F)c(N3CCNCC3)cc21 [Norfloxacin] | 0.828 ± 0.22 | 1.05 ± 0.037 | 1 | 0.9433 ± 0.0086 |
| CNC[C@H](O)[C@@H](O)[C@H](O)[C@H](O)CO [Meglumine] | 0.734 ± 0.11 | 1.03 ± 0.061 | 0.909 | 1.006 ± 0.0029 |
| COc1c2occc2c(OC)c2c(=O)cc(C)oc12 [Khellin] | 0.835 ± 0.39 | 1 ± 0.033 | 1 | 1.03 ± 0.0013 |
| CN1CCN2c3ncccc3Cc3ccccc3C2C1 (configuration not stated) [Mirtazapine] | 0.964 ± 0.35 | 0.98 ± 0.037 | 1 | 0.994 ± 0.056 |
| CNCCC=C1c2ccccc2C=Cc2ccccc21 [Norcyclobenzaprine] | 1.12 ± 0.86 | 1.01 ± 0.051 | 0.833 | 0.94 ± 0.027 |
| CC(C)(O)c1ccccc1CC[C@@H](SCC1(CC(=O)O)CC1)c1cccc(/C=C/c2ccc3ccc(Cl)cc3n2)c1 [Montelukast] | 0.861 ± 0.26 | 0.925 ± 0.047 | 0.833 | 1.04 ± 0.026 |
| CCCNC(=O)NS(=O)(=O)c1ccc(Cl)cc1 [Chlorpropamide] | 1.09 ± 0.39 | 1.06 ± 0.087 | 0.75 | 1.051 ± 0.0085 |
| C[C@]12CC[C@@H]3c4ccc(O)cc4C[C@@H](CCCCCCCCC[S+]([O-])CCCC(F)(F)C(F)(F)F)[C@H]3[C@@H]1CC[C@@H]2O (some centres not stated) [Fulvestrant] | 1.22 ± 0.45 | 0.963 ± 0.037 | 0.833 | 0.874 ± 0.065 |
| Clc1ccc(CCC(Cn2ccnc2)Sc2c(Cl)cccc2Cl)cc1 (configuration not stated) [Butoconazole nitrate] | 2.43 ± 1.2 | 0.767 ± 0.047 | 0 | 1.25 ± 0.056 |
| C[C@@H]1C[C@H]2[C@@H]3CCC4=CC(=O)C=C[C@]4(C)[C@@]3(Cl)[C@@H](O)C[C@]2(C)[C@@]1(OC(=O)c1ccco1)C(=O)CCl [Mometasone furoate] | 0.99 ± 0.37 | 1.26 ± 0.082 | 0.455 | 0.993 ± 0.085 |
| CCc1nc(N)nc(N)c1-c1ccc(Cl)cc1 [Pyrimethamine] | 0.78 ± 0.26 | 1.15 ± 0.041 | 0.75 | 0.974 ± 0.018 |
| Clc1ccc2nsnc2c1NC1=NCCN1 [Tizanidine hydrochloride] | 1.02 ± 0.43 | 1.01 ± 0.016 | 0.833 | 0.984 ± 0.036 |
